Molecules are shown by their SMILES. Inconclusive results are not listed. Active and inactive are the calls of the source. Calls come from the whole dose curve; as a rule, active = well fitted curve in the direction sought with a large enough effect; inconclusive = small, poorly fitted or top-dose-only effect, or another doubt; inactive = no such curve, though single readings can be large; an effect the other way counts as inactive or inconclusive.

Experimental findings from PubChem BioAssay (NCATS) are described below.

The target in experiment [1] is Rap guanine nucleotide exchange factor 3 (Homo sapiens) (UniProt O95398). In words: Confirmatory qHTS for agonist of cAMP-regulated guanine nucleotide exchange factor 3 (EPAC1) (AID 1645881).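 Note: EPAC1 catalysed release of BODIPY-GDP from Rap1B seen as fluorescence loss; nearly all actives have a fitted effect of over 75% in size.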
In experiment [2] the target is Rap guanine nucleotide exchange factor 4 (Homo sapiens) (UniProt Q8WZA2). Nature of the experiment: Confirmatory qHTS for agonist of cAMP-regulated guanine nucleotide exchange factor 4 (EPAC2) (AID 1645884;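 note: nucleotide exchange releases bodipy-GDP from Rap1 and this lowers its fluorescence; nearly all actives have a fitted effect of over 65% in size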). (qHTS replaces the single test concentration by a dilution series.)
The target in experiment [3] is Rap guanine nucleotide exchange factor 3 (Homo sapiens) (UniProt O95398). In words: Counterscreen qHTS for antagonist of cAMP-regulated guanine nucleotide exchange factor 3 (EPAC1) (AID 1645888).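 Note: fluorescence loss as bound BODIPY-GDP is released from Rap1B.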 A digest of the protocol: (§1)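 Rap1B-BODIPY-GDP 250 nM + GDP 50 uM; cpds 7-pt, final 9.74 nM–152 uM (activator mode) or from 7.32 nM upwards (inhibitor mode); RT; FI 480/540 nm at 5 and 30 min, then ± cAMP, reread.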
On the technique in general: The purpose of a counterscreen is to sort out artefacts and off-target activity.

The target is the same in experiment [4]. Nature of the experiment: Counterscreen qHTS for agonist of cAMP-regulated guanine nucleotide exchange factor 3 (EPAC1) (AID 1645889). Note: nearly all actives have a fitted effect of over 40% in size. A digest of the protocol:
as §1

Experiment [5] addresses Rap guanine nucleotide exchange factor 4 (Homo sapiens) (UniProt Q8WZA2). Nature of the experiment: Confirmatory qHTS for antagonist of cAMP-regulated guanine nucleotide exchange factor 4 (EPAC2) (AID 1645885). Note: nearly all actives have a fitted effect of over 25% in size.
Experiment [6] in a line: Counterscreen for APE1 Inhibitors: Fluorescent Dye Displacement Validation Assay (AID 1707). A digest of the protocol: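 Thiazole Orange displacement from dsDNA: 250 nM ThO with 50 nM TAMRA-labelled abasic-site (tetrahydrofuran) duplex in 50 mM Tris-HCl pH7.5, 50mM NaCl, 2 mM MgCl2, 0.01% Tween-20. Loss of endpoint fluorescence (ex 480 nm, em 540 nm) flags DNA binders.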

Experiment [7] can be described thus: qHTS for differential inhibitors of proliferation of Plasmodium falciparum line 7G8 (AID 1815).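 Note: potency is the fitted concentration of half-maximal effect; parasite growth measured after three days of incubation.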
Experiment [8] can be described thus: qHTS for differential inhibitors of proliferation of Plasmodium falciparum line GB4 (AID 1816).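 Note: potency is the fitted concentration of half-maximal effect; parasite growth measured after 72 h incubation.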 Particulars: Potency: Plasmodium falciparum GB4 proliferation inhibition.
Experiment [9] can be described thus: qHTS for differential inhibitors of proliferation of Plasmodium falciparum line 3D7 (AID 1876). Note: potency is the fitted concentration of half-maximal effect.
Experiment [10] can be described thus: qHTS for differential inhibitors of proliferation of Plasmodium falciparum line D10 (AID 1877).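 Note: potency is the fitted concentration of half-maximal effect; parasites grown with compound for 72 h before DNA staining.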
Experiment [11] is described as follows: qHTS for differential inhibitors of proliferation of Plasmodium falciparum line Dd2 (AID 1882). Note: potency is the fitted concentration of half-maximal effect; nearly all actives have a fitted effect of over 65% in size. Particulars: Potency: Plasmodium falciparum Dd2 proliferation inhibition. A digest of the protocol:
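SYBR Green I DNA fluorescence read-out, ex 485/em 535 nm. Signals were normalized to 0.29 uM artemisinin and DMSO wells, then corrected using vehicle-only plates flanking each stack. Parasite growth ran 72 h in erythrocytes before lysis.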

Experiment [12] is described as follows: qHTS for differential inhibitors of proliferation of Plasmodium falciparum line W2 (AID 1883).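 Note: potency is the fitted concentration of half-maximal effect; parasites grown with compound for 72 h before lysis and staining.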 Particulars: Potency: Plasmodium falciparum W2 proliferation inhibition.
A short description of experiment [13]: qHTS for differential inhibitors of proliferation of Plasmodium falciparum line HB3 (AID 1886).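 Note: potency is the fitted concentration of half-maximal effect; parasites grown with compound for 72 h before SYBR Green readout.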 Particulars: Potency: Plasmodium falciparum HB3 proliferation inhibition.

Sequence of Rap guanine nucleotide exchange factor 4 (Homo sapiens) (Q8WZA2 whole entry, looked up): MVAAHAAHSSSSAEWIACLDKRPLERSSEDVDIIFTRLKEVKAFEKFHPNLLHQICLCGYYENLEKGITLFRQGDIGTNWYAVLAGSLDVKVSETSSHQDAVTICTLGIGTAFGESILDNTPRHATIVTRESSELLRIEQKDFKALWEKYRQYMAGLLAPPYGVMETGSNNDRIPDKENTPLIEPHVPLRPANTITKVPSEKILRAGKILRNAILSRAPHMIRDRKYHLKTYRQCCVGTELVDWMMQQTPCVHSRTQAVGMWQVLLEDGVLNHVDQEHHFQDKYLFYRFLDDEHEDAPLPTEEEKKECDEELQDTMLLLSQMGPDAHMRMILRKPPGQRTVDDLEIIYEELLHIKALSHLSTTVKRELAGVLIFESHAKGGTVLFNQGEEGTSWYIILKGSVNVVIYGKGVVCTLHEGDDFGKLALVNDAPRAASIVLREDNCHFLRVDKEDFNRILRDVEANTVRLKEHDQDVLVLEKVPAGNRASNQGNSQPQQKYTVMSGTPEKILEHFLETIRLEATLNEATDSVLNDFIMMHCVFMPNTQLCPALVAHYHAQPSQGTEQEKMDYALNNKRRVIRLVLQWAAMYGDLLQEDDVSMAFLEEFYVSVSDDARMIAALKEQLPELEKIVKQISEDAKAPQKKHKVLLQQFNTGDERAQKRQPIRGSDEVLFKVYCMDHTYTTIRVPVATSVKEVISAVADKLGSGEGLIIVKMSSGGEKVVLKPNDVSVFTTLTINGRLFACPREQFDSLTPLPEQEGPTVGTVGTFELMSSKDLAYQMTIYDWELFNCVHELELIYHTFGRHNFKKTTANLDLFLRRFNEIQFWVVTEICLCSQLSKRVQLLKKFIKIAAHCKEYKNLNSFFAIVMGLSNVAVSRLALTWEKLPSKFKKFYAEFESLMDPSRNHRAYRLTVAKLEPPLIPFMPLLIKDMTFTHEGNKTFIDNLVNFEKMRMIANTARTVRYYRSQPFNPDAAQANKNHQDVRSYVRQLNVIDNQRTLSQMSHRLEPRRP
Sequence of Rap guanine nucleotide exchange factor 3 (Homo sapiens) (O95398 whole entry, looked up): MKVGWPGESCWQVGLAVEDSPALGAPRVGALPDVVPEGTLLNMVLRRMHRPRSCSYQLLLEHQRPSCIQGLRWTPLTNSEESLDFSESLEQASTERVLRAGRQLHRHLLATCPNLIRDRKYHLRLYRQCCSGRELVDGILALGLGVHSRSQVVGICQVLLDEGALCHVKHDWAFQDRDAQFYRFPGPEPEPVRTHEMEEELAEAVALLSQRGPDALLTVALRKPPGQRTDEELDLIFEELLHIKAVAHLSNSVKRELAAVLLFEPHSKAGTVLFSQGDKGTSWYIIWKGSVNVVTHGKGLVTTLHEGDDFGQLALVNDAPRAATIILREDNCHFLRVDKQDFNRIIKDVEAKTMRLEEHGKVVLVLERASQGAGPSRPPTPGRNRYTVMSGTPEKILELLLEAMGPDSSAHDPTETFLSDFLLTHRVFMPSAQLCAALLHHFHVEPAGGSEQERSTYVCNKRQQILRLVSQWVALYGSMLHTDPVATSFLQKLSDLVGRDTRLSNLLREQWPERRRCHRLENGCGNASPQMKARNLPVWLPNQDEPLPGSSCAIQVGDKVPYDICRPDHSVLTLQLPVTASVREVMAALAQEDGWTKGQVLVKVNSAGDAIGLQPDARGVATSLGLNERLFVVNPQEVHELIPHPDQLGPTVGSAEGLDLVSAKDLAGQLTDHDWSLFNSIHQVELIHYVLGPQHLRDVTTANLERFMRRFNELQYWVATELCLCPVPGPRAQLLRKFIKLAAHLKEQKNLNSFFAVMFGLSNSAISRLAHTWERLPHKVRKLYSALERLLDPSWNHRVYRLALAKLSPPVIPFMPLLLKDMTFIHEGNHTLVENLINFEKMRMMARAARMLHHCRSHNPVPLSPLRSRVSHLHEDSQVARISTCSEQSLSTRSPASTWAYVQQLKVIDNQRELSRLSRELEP

Consider `CCOC(=O)[C@]12Cc3cc(Cl)ccc3[C@H]1N(CC(=O)OC)C(=O)c1ccccc12`, for which the Potency entry in experiment [1], in experiment [2] and in experiment [4] was “inactive” each time. Further, the result in experiment [3] was inactive.
For the compound `O=[N+]([O-])c1ccc(N(CCO)CCO)c2c1no[n+]2[O-]`, the Potency entry in experiment [1], in experiment [2] and in experiment [4] was “inactive” each time. In experiment [3], the outcome was inactive.
`O=C1NC(=O)N(Cc2ccc(F)cc2)C(=O)/C1=C\c1ccoc1`: the Potency result in [1] and in [5] was “inactive” each time. Besides, in experiment [3], the compound was classed as inactive.
As to `CCC(C)c1ccc(N2C(=O)NC(=O)/C(=C/c3cccn3CCOc3ccc(C)cc3)C2=O)cc1` (stereo not drawn), the Potency entry in [1], in experiment [2], in [5] and in experiment [4] was “inactive” in each case.
On to `C[C@]12C=CC(=O)C=C1CCC1C2=CC[C@]2(C)[C@@H](C(=O)CN3CCN(c4cc(N5CCCC5)nc(N5CCCC5)n4)CC3)CC[C@@H]12` (stereo partly drawn), for which the compound was called inactive in [6]. The Potency in experiment [7] is 1120 nM (active); in experiment [8] it was 1260 nM (active); in experiment [9], 794 nM (active); in experiment [10], 1580 nM (active); in [11] it was 10000 nM (active); in experiment [12], 794 nM (active). For the same compound, in experiment [13], the Potency is 1410 nM (active).
